From PubChem
PPARg SRC3 recr: PPARgamma agonists recruiting SRC-3 coactivator, primary screen, biochemical | Peroxisome proliferator-activated receptor gamma (Homo sapiens), P37231 | biochemical PPARgamma/SRC-3 coactivator recruitment assay | activation, % at 8 µM | 0.26% of 200,000 active | AID 731, 2007; in the data active means activation above about 23%
PPARg SRC-1 ag: PPARgamma agonists recruiting SRC-1 coactivator, primary screen, biochemical. activation, % at 8 µM. 0.41% of 200,000 active. Peroxisome proliferator-activated receptor gamma (Homo sapiens), P37231. PPARgamma-SRC-1 coactivator recruitment biochemical assay; in the data active means activation above about 19%
PPARg SRC-2 ag: agonists of PPARg-SRC-2 recruitment, primary screen, biochemical, HTS; PPARgamma LBD-SRC-2 recruitment; activation, % at 8 µM; Peroxisome proliferator-activated receptor gamma (Homo sapiens), P37231; 0.34% of 200,000 active; in the data active means activation above about 22%
SRC2 TRFRET art: TR-FRET signal artefacts, primary screen, artefact control for PPARgamma SRC-2 agonist project, biochemical. TR-FRET artefact counter-screen; stronger effect = higher value. TR-FRET ratio at 8 µM. 0.4% of 200,000 active. AID 1049, 2008
SRC3 TRFRET art: TR-FRET detection interference compounds, artefact control for PPARgamma SRC-3 recruitment agonists, biochemical, TR-FRET ratio. 0.39% of 99,000 active. TR-FRET artefact counter-screen, PPARgamma/SRC-3 format; stronger effect = higher value. TR-FRET ratio at 8 µM
SRC1 TRFRET art: TR-FRET detection interference compounds, primary screen, artefact control for PPARgamma SRC-1 recruitment agonists, biochemical, TR-FRET emission ratio; TR-FRET detection artefact counter-screen; stronger effect = higher value; TR-FRET ratio at 8 µM; 0.34% of 99,000 active; in the data active means TR-FRET ratio above about 2300
PPARg SRC2 ag: agonists of PPARgamma SRC-2 coactivator recruitment, confirmation, biochemical, HTS | activation, % at 8 µM | 52% of 790 active | biochemical SRC-2 recruitment by PPARgamma | AID 1297, 2008 | shares compounds with PPARg SRC3 recr; in the data active means activation above about 22%
PPARg SRC1 ag: PPARgamma agonists recruiting SRC-1 coactivator, confirmation, biochemical. PPARgamma–SRC-1 coactivator recruitment biochemical assay. 43% of 790 active. AID 1300, 2008. activation, % at 8 µM. shares compounds with PPARg SRC3 recr; in the data active means activation above about 20%
PPARg SRC3 ag: PPARgamma-driven SRC-3 coactivator recruitment agonists, confirmation, biochemical; shares compounds with PPARg SRC3 recr; activation, % at 8 µM; 29% of 790 active; biochemical PPARgamma-SRC-3 coactivator recruitment, agonist mode; AID 1301, 2008; in the data active means activation above about 24%
A number is an active result; n = inactive; x = no result given. In the library only some 0.9% were active in any assay of this set; here they are far more common. Unless noted, no stated cut-off is given here; in the data, active means TR-FRET ratio above about 2000; inactive means the rest.

SMILES	PPARg SRC3 recr	PPARg SRC-1 ag	PPARg SRC-2 ag	SRC2 TRFRET art	SRC3 TRFRET art	SRC1 TRFRET art	others
O=C(Nc1nc(-c2ccccc2)c(-c2ccccc2)s1)c1ccc(S(=O)(=O)N(CCCl)CCCl)cc1	n	n	n	n	n	n
COc1ccc(-c2cc(=NCCC(=O)O)c3cc(C)ccc3o2)cc1	n	n	n	n	n	n
CN(C)c1ccc(/C=C/c2cc[n+](C)c3ccccc23)cc1	61	83	61	2947	2979	3265	PPARg SRC2 ag=65;PPARg SRC1 ag=49;PPARg SRC3 ag=43
Cc1c(C(c2ccc(Cl)cc2Cl)c2c(O)c3ccccc3oc2=O)c(=O)n(-c2ccccc2)n1C (configuration not stated)	n	n	n	n	n	n
O=C(CSc1ccccc1)N1CCC2(CC1)OCCO2	n	n	n	n	x	x
CCCCCCn1c(O)c(C=Nc2c(C)n(C)n(-c3ccccc3)c2=O)c(=O)[nH]c1=O	n	n	25	n	x	x
CCN(C(C)=O)c1cccc(-c2ccnc3c(C#N)cnn23)c1	n	n	n	n	n	n
COc1ccc(-c2cc(=Nc3ccccc3)c3cc(C)ccc3o2)cc1	n	n	n	n	n	2615
Cn1c(=O)cc(SCC(=O)N2CCC3(CC2)OCCO3)c2ccc(Cl)cc21	79	50	73	2539	x	x	PPARg SRC2 ag=28;PPARg SRC1 ag=n;PPARg SRC3 ag=n
O=C(N/N=C/c1c(O)n(CCc2ccccc2)c(=O)[nH]c1=O)c1ccncc1	n	n	n	2004	n	n
